Among all 68,000 compounds or so, about 2,700 (4%) showed an effect of 50% or more. The sample holds strong results, similar compounds and a random draw of the others, so the mix is not that of the screen.
tested on: Plasmodium berghei; test: Screen against P. berghei liver stage (PbLuc), transformed with Luciferase, at 2uM; assay type: functional, HepG2; details: tested at 2 uM

SMILES	INHIBITION [%]
O=c1c(=CS(=O)(=O)Nc2ccc(Cl)cc2)[nH]c(=O)n2cccc12	50.52
COC[C@@]12CCO[C@@H]1CCN(C(=O)Cc1ccc(C)cc1)C2	11.37
Cc1ccc(CN(CCCn2ccnc2)Cc2c(F)cccc2F)s1	36.26
CNc1cc(C2CN(C(=O)c3cscn3)CCO2)nc(C)n1 (centres undefined)	26.69
Cc1noc(C)c1C(=O)N1CCC(n2cccn2)CC1	61.52
O=C(C1CN(c2ncc(F)cn2)CC12CCOCC2)N1CC=CC1 (centres undefined)	-78.69
Cc1noc(CCCC(=O)NC(C)c2cccnc2)n1 (centres undefined)	-19.76
NC(=O)c1ccc(CNC(=O)Nc2cn[nH]c2)cc1	26.06
Cc1cn2nc(N3CCCC3C(=O)N3CCOCC3)sc2n1 (centres undefined)	-11.41
Cc1cnn(CC2CN(c3ccc(C#N)cn3)CCO2)c1 (centres undefined)	-11.2
COc1ccc(-c2cc(CN)nc3ccnn23)cc1	-11.81
CCCC(NC(=O)c1cc(C2CC2)[nH]n1)c1nnc2ccccn12 (centres undefined)	19.42
N#Cc1cc2n(n1)CCN(C(=O)CCc1c[nH]c3ccccc13)C2	76.29
CC[C@@H]1N(Cc2ccsc2)CCC[C@]12CCC(=O)N2CCOC	-27.69
COCCn1c2c(ccc1=O)CC(NCc1cccnc1OC)CC2 (centres undefined)	-1.81
CN(Cc1cccs1)C1CCC[C@@H]2CN(C(=O)c3cccn3C)C[C@H]12 (some centres undefined)	6.33
COc1ccc(OC2CCN(C(=O)CCc3n[nH]c(C)n3)CC2)cc1	-2.77
COc1ccc(CCCN2C(=O)O[C@@H]3CN(C4CCOCC4)C[C@@H]32)cc1	51.81
CCOc1ccc(C(F)(F)F)cc1NC(=O)N1CCC(C(N)=O)CC1	-3.17
CN(CCc1ccccn1)C(=O)c1cnn(-c2ccccc2F)c1N	4
Cc1nnc2n1CCN(C(=O)c1cnc3c(cnn3CC(C)C)c1)C2	56.89
O=C(C1CCOC1)N1CCN(Cc2ccncc2)c2ncccc2C1 (centres undefined)	31.08
CCOc1ccccc1C(=O)N1CCCC1c1ncc2c(n1)CCNC2 (centres undefined)	-2.7
CC(=O)N1CCN(C(=O)CNc2cccc(OC(F)F)c2C)CC1	17.61
O=C(c1cscn1)N1CCC2(CN(Cc3ccncc3)C2)C1	55.66
Cc1ccoc1C(=O)N1C[C@@H]2[C@@H](C1)OCC(=O)N2Cc1cccnc1	-2.91
O=C(N[C@]12CC1CN(C(=O)c1ccco1)C2)c1ccoc1 (some centres undefined)	14.47

SMILES	INHIBITION [%]
O=C(c1ccnnc1)N1CCC2(CCN(c3ccsc3)C2=O)C1 (centres undefined)	-12.06
CNC(=O)COC1COC2(CCN(c3ccc(C)nn3)CC2)C1 (centres undefined)	-37.31
Cc1ccc(NC(=O)[C@H]2C[C@H](C(=O)O)CN(CC3CC3)C2)cn1	38.15
COCCN(Cc1cccs1)C(=O)c1ccc(=O)n(C)c1	29.13
CCC(CNC(=O)NCc1cc[nH]n1)N1CCCC1 (centres undefined)	76.6
CCNC(=O)C(C)NC(=O)Nc1ccccc1Cl (centres undefined)	12.43
Cc1ccc(CN(C)C(=O)CN2CC(n3cccn3)C2)o1	3
O=C(NCCN1CCOCC1)c1ccc(-c2ccccc2)[nH]c1=O	40.47
O=C(NC1CCC1)[C@H]1C[C@H]2CN(S(=O)(=O)c3ccccc3)C[C@@H]1O2	24.34
CN(c1ncc(S(N)(=O)=O)s1)C1CCC1	27.17
COCc1cccc(CNC(=O)c2c(C)noc2C(C)C)c1	49.9
c1cnnc(N2CCCC2CNCc2cccs2)c1 (centres undefined)	23.86
OCCOc1ccc(NCc2cccc3cccnc23)cn1	67.44
CC(=O)Nc1cnc(Oc2ccccc2F)nc1	8.41
NC(=O)c1csc(N2CCCC(c3nc4ccccc4[nH]3)C2)n1 (centres undefined)	-41.06
Cc1nc(CN2CC(Cc3ccccc3)CC2=O)no1 (centres undefined)	-12.68
Cc1cccc(-n2nc(CC(C)C)nc2CCC(=O)N(C)C)c1	8.13
COC1CCN(C(=O)CC(C)(C)C)CC(=O)N(C)c2ccccc21 (centres undefined)	51.71
COc1ccc(OC2CCN(C(=O)c3ccc(C)[nH]c3=O)CC2)cc1	11.95
O=C(NCCCN1CCOCC1)c1ccn(COc2ccc(F)cc2)n1	58.42
O=C(c1ccoc1)N1CCO[C@]2(CCC[C@H]2COCc2cccnc2)C1	5.85
CN(C)C(=O)COC[C@@H]1CC[C@H]2[C@H](CCN2c2ccccn2)O1	-3.69
CCc1n[nH]c(C2CN(C(=O)c3cscn3)CCO2)n1 (centres undefined)	-34.61
CC(=O)Nc1ccc(F)c(S(=O)(=O)NC(C)(C)C)c1	-1.87
c1cnn(CC2CCCCN2Cc2noc(C3CC3)n2)c1 (centres undefined)	-10.47
COc1cc(NCCNC(=O)c2ccc3[nH]ccc3c2)cc(OC)c1	57.75
COCc1cc(CC2(NCc3ccccc3Cl)COC2)no1	27.54
